Data taken from PubChem BioAssay (EPA / NIEHS).
The source made the active and inactive calls. The calls were made as follows: active = hit-call score of the fitted dose curve at least 0.9, where 1 is the maximum; inactive = score below 0.9.

Tests used:
Conditions in all cases: mRNA level, 48 h; actives raise or lower the signal
[1] = read-out: growth arrest and DNA damage 45 (GADD45B), GADD45B (gene 4616); experiment: LTEA_HepaRG_GADD45B: Life Technologies and Expression Analysis (LTEA) Assay for growth arrest and DNA damage 45 (GADD45B) using HepaRG (AID 2283461)
Summary of the method: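 HepaRG, ~100,000 cells/well, 48 h plating; serum-free induction medium; cpd 100 uM top, half-log x8, 0.5% DMSO, duplicate, 48 h; lysis in RLT, RNA isolation, qRT-PCR; norm ACTB/GAPDH/POLR2A; bidirectional fit vs DMSO.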

[2] = read-out: ABC Transporter (ABCB11), ABCB11 (gene 8647); experiment: LTEA_HepaRG_ABCB11: Life Technologies and Expression Analysis (LTEA) Assay for ABC Transporter (ABCB11) using HepaRG (AID 2283463)
Summary of the method: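 ABCB11 transcript levels are read by Fluidigm TaqMan qRT-PCR after 48 h chemical treatment of human HepaRG cells. Concentrations span 100 uM downward in half-log steps with 0.5% DMSO; gain or loss is fitted against DMSO controls.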

[3] = read-out: ABC Transporter (ABCC2), ABCC2 (gene 1244); experiment: LTEA_HepaRG_ABCC2: Life Technologies and Expression Analysis (LTEA) Assay for ABC Transporter (ABCC2) using HepaRG (AID 2283464)
Summary of the method: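 HepaRG, 48 h post-plating; serum-free induction medium; cpd 8-pt, 100 uM top, half-log, 0.5% DMSO, duplicate, 48 h. Readout: ABCC2 mRNA by qRT-PCR, norm. ACTB/GAPDH/POLR2A. Bidirectional fit vs DMSO baseline.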

[4] = read-out: Broad substrate specificity ATP-binding cassette transporter ABCG2 (Homo sapiens) (UniProt Q9UNQ0); experiment: LTEA_HepaRG_ABCG2: Life Technologies and Expression Analysis (LTEA) Assay for ABC Transporter (ABCG2) using HepaRG (AID 2283465)
Summary of the method: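 Read-out is ABCG2 mRNA induction or loss quantified by qRT-PCR after 48 h chemical treatment of human HepaRG cells, normalized to three housekeeping genes. Concentrations reached 100 uM top in half-log steps; fitting was bidirectional against 0.5% DMSO.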

[5] = read-out: ATP-citrate lyase (ACLY), ACLY (gene 47); experiment: LTEA_HepaRG_ACLY: Life Technologies and Expression Analysis (LTEA) Assay for ATP-citrate lyase (ACLY) using HepaRG (AID 2283466)
Summary of the method: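 HepaRG, 48 h exposure, 8-pt half-log dilutions (top 100 uM), 0.5% DMSO. Readout: ACLY mRNA, TaqMan qRT-PCR, housekeeping-normalized (ACTB/GAPDH/POLR2A). Bidirectional curve fit vs DMSO.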

[6] = read-out: Peroxisomal acyl-coenzyme A oxidase 1 (ACOX1) gene, ACOX1 (gene 51); experiment: LTEA_HepaRG_ACOX1: Life Technologies and Expression Analysis (LTEA) Assay for Peroxisomal acyl-coenzyme A oxidase 1 (ACOX1) gene using HepaRG (AID 2283467)
Summary of the method: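 Measured by qRT-PCR against three housekeeping genes: ACOX1 transcript change in human HepaRG cells after 48 h dosing. Concentrations ran up to 100 uM in half-log steps. Curves were fitted bidirectionally relative to 0.5% DMSO.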

[7] = read-out: Alkaline Phosphatase, Placental (ALPP) gene, ALPP (gene 250); experiment: LTEA_HepaRG_ALPP: Life Technologies and Expression Analysis (LTEA) Assay for Alkaline Phosphatase, Placental (ALPP) gene using HepaRG (AID 2283468);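 as to AC50: differentiated human HepaRG liver cells in serum-free induction medium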
Summary of the method: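 HepaRG, 48 h plating then 48 h dosing, serum-free induction medium, 0.5% DMSO. 8 conc, half-log, max 100 uM, duplicates. Endpoint: ALPP transcript by qRT-PCR, housekeeping-normalized; gain or loss fitted vs DMSO.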

[8] = read-out: Bcl-2 (BAD) gene, BAD (gene 572); experiment: LTEA_HepaRG_BAD: Life Technologies and Expression Analysis (LTEA) Assay for Bcl-2 (BAD) gene using HepaRG (AID 2283469)
Summary of the method: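 BAD transcript change, measured by qRT-PCR against three housekeeping genes and fitted in both directions relative to 0.5% DMSO, after 48 h chemical treatment of human HepaRG liver cells at concentrations up to 100 uM.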

[9] = read-out: Bcl-2 (BAX) gene, BAX (gene 581); experiment: LTEA_HepaRG_BAX: Life Technologies and Expression Analysis (LTEA) Assay for Bcl-2 (BAX) gene using HepaRG (AID 2283470)
Summary of the method: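 Concentration-response endpoint fitted in both directions relative to 0.5% DMSO vehicle. Human HepaRG cultures receive test chemicals for 48 h at up to 100 uM; BAX mRNA is quantified by qRT-PCR against housekeeping genes.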

Broad substrate specificity ATP-binding cassette transporter ABCG2 (Homo sapiens), sequence (Q9UNQ0 whole entry, looked up): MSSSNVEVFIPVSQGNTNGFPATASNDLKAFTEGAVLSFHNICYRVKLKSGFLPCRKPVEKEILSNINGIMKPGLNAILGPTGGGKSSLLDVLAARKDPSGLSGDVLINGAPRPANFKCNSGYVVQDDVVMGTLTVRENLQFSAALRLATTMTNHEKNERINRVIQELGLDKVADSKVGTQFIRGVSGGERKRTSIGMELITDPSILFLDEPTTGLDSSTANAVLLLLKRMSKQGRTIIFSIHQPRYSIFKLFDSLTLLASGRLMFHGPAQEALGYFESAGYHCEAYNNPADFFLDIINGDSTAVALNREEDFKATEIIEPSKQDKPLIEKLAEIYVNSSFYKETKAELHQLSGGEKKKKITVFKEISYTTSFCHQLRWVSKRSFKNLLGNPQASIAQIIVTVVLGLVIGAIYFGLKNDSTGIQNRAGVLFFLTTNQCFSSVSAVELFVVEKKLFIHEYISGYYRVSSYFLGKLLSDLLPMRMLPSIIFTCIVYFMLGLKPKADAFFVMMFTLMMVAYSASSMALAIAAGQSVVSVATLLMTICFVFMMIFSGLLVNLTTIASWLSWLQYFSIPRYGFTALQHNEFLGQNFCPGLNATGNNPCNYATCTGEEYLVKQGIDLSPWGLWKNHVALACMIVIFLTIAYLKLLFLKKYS

SMILES | outcome [1] | outcome [2] | outcome [3] | outcome [4] | outcome [5] | outcome [6] | outcome [7] | outcome [8] | outcome [9] | AC50 [3] | AC50 [4] | AC50 [2] | AC50 [6] | AC50 [5] | AC50 [7] | AC50 [9] | AC50 [1]
O=C1c2ccccc2C(=O)N1SC(Cl)(Cl)Cl | inactive | inactive | inactive | inactive | inactive | inactive | inactive | inactive | inactive |  |  |  |  |  |  |  | 
CC1(C)C(C=C(Cl)Cl)C1C(=O)OC(C#N)c1ccc(F)c(Oc2ccccc2)c1 (stereo unspecified) | inactive | inactive |  |  | inactive | inactive | inactive | inactive | inactive | 50 µM (active) | 21.4 µM (active) |  |  |  |  |  | 
Clc1ccccc1-c1nnc(-c2ccccc2Cl)nn1 | inactive | inactive |  |  | inactive | inactive | inactive | inactive | inactive |  | 5.64 µM (active) |  |  |  |  |  | 
CNC(=O)CSP(=S)(OC)OC | inactive | inactive | inactive | inactive | inactive | inactive | inactive | inactive | inactive |  |  |  |  |  |  |  | 
COc1nn(CSP(=S)(OC)OC)c(=O)s1 | inactive | inactive | inactive | inactive | inactive | inactive | inactive | inactive | inactive |  |  |  |  |  |  |  | 
CC(C)N(C(=O)COc1nnc(C(F)(F)F)s1)c1ccc(F)cc1 | inactive |  | inactive | inactive | inactive |  | inactive | inactive | inactive |  |  | 50 µM (active) | 19.4 µM (active) |  |  |  | 
CCCN(CCOc1c(Cl)cc(Cl)cc1Cl)C(=O)n1ccnc1 | inactive |  |  |  |  |  |  | inactive |  | 84.8 µM (active) | 10.8 µM (active) | 25.5 µM (active) | 50 µM (active) | 12.5 µM (active) | 35.6 µM (active) | 50 µM (active) | 
Cc1[nH]c(=O)n(C(C)(C)C)c(=O)c1Cl | inactive | inactive | inactive | inactive | inactive | inactive | inactive | inactive | inactive |  |  |  |  |  |  |  | 
N#CN | inactive | inactive | inactive | inactive | inactive | inactive | inactive | inactive | inactive |  |  |  |  |  |  |  | 
OCCOc1ccccc1 | inactive | inactive | inactive | inactive | inactive | inactive | inactive | inactive | inactive |  |  |  |  |  |  |  | 
O=C(O)CCCOc1ccc(Cl)cc1Cl | inactive | inactive | inactive |  |  |  | inactive | inactive | inactive |  | 11.6 µM (active) |  | 20.5 µM (active) | 50.8 µM (active) |  |  | 
C#CCN1C(=O)COc2cc(F)c(N3C(=O)C4=C(CCCC4)C3=O)cc21 | inactive |  |  | inactive | inactive | inactive | inactive | inactive | inactive | 8.81 µM (active) |  | 50 µM (active) |  |  |  |  | 
O=C(NC(=O)c1c(F)cccc1F)Nc1ccc(OC(F)(F)C(F)OC(F)(F)F)c(Cl)c1 (stereo unspecified) | inactive | inactive | inactive | inactive |  | inactive | inactive | inactive | inactive |  |  |  |  | 25 µM (active) |  |  | 
CCN(CC)C(=O)SCc1ccc(Cl)cc1 | inactive | inactive | inactive | inactive | inactive | inactive | inactive | inactive | inactive |  |  |  |  |  |  |  | 
N#Cc1c(Cl)c(Cl)c(Cl)c(C#N)c1Cl | inactive |  | inactive | inactive | inactive | inactive |  | inactive |  |  |  | 47.1 µM (active) |  |  |  | 23.9 µM (active) | 
CNC(=O)Oc1ccccc1OC(C)C | inactive | inactive | inactive | inactive |  | inactive |  | inactive | inactive |  |  |  |  |  |  |  | 
O=C(Nc1ccccc1)Nc1cnns1 | inactive |  |  | inactive | inactive |  |  | inactive | inactive | 89.5 µM (active) |  | 63.6 µM (active) | 50 µM (active) |  | 78.6 µM (active) |  | 
COP(=S)(OC)Oc1ccc([N+](=O)[O-])cc1 | inactive | inactive | inactive | inactive | inactive | inactive | inactive | inactive | inactive |  |  |  |  |  |  |  | 
CC(C)OC(=O)Nc1cccc(Cl)c1 | inactive | inactive | inactive | inactive | inactive | inactive | inactive | inactive | inactive |  |  |  |  |  |  |  | 
C[C@H]1[C@H](c2ccc(Cl)cc2)SC(=O)N1C(=O)NC1CCCCC1 |  |  | inactive |  |  | inactive |  | inactive |  |  | 39.7 µM (active) | 76.5 µM (active) |  | 79.7 µM (active) | 32.1 µM (active) | 77.2 µM (active) | 82.2 µM (active)
CCC(C)(C)C(=O)OC1=C(c2ccc(Cl)cc2Cl)C(=O)OC12CCCCC2 | inactive |  | inactive | inactive | inactive | inactive | inactive | inactive | inactive |  |  | 20.7 µM (active) |  |  |  |  | 
CCOC1Oc2ccc(OS(C)(=O)=O)cc2C1(C)C (stereo unspecified) | inactive |  | inactive |  |  |  |  | inactive | inactive |  | 28.2 µM (active) | 73 µM (active) | 60.8 µM (active) | 82.6 µM (active) | 43.6 µM (active) |  | 
CC1(c2ccc(Oc3ccccc3)cc2)OC(=O)N(Nc2ccccc2)C1=O (stereo unspecified) | inactive |  |  |  |  |  |  | inactive |  | 79.3 µM (active) | 13.2 µM (active) | 8.3 µM (active) | 26.7 µM (active) | 3.66 µM (active) | 11.2 µM (active) | 12.2 µM (active) | 
CCC(C)(NC(=O)c1cc(Cl)c(C)c(Cl)c1)C(=O)CCl (stereo unspecified) | inactive |  |  |  | inactive |  | inactive | inactive | inactive | 89 µM (active) | 12.2 µM (active) |  | 85.1 µM (active) |  |  |  | 
